Results as given in PubChem BioAssay.
For some assays here: Potency and affinity values are given separately. Calls of active or inactive are those of the source.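 Rule for the calls, unless noted: active = hit in primary screen, with calcium signal over 5 SD above buffer well mean in both duplicates; inactive = the rest.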

Legend:
[1] = system: TRPC4 beta (transient receptor potential cation channel C4), mouse; experiment: activators of mouse TRPC4 channel, confirmation, cell-based, Fluo4 calcium, HEK293 TRPC4beta/mu-opioid, duplicates, 10 µM (AID 2426;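 active = fluorescence ratio normalized to control raised more than 50% in primary screen plus both repeat runs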;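 for activation: percent rise of integrated ratio over buffer wells lacking compound which define 0%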); settings: Fluo4 calcium fluorescence, at 10 µM; stronger effect = higher value
[2] = system: transient receptor potential cation channel C4 beta (TRPC4), mouse; experiment: activators of mouse TRPC4 channel, confirmation, cell-based, second round, Fluo4, HEK293 TRPC4beta/mu-opioid, 1 µM (AID 2461;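 active = primary screen active and over 50% activation in each of two duplicate runs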;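 for activation: 0% = wells without test compound as baseline of integrated fluorescence ratio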); settings: Fluo4 calcium fluorescence, at 1 µM; stronger effect = higher value
[3] = system: TRPC4 (transient receptor potential cation channel C4 beta), mouse; experiment: positive allosteric modulators of mouse TRPC4, confirmation, cell-based, second round, Fluo-4, HEK293 TRPC4beta/mu-opioid, 1 µM (AID 2554;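 active = primary screen hit whose fluorescence ratio, in both repeats, exceeds the weak agonist control mean by 3 SD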); settings: DAMGO EC20, Fluo-4 calcium flux, at 1 µM; stronger effect = higher value
[4] = system: TRPC4 beta (transient receptor potential cation channel C4), mouse; experiment: positive allosteric modulators of mouse TRPC4, confirmation, cell-based, Fluo-4, HEK293 TRPC4beta/mu-opioid (AID 2555;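 active = primary screen hit whose calcium fluorescence ratio, in both repeats, exceeds the weak agonist control mean by 3 SD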); settings: DAMGO EC20, Fluo-4 calcium flux, at 10 µM; stronger effect = higher value
[5] = target: Short transient receptor potential channel 4 (Mus musculus) (UniProt Q9QUQ5); experiment: inhibitors of mouse TRPC4 channel, confirmation, cell-based, Fluo4, HEK293 TRPC4beta/mu-opioid (AID 2636;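 active = calcium signal cut by more than 3 SD below the full-agonist control yet still positive, in both repeats and the earlier primary screen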); settings: DAMGO, Fluo4 calcium flux, at 10 µM; stronger effect = higher value
Chain of Short transient receptor potential channel 4 (Mus musculus) (Q9QUQ5 whole entry, looked up): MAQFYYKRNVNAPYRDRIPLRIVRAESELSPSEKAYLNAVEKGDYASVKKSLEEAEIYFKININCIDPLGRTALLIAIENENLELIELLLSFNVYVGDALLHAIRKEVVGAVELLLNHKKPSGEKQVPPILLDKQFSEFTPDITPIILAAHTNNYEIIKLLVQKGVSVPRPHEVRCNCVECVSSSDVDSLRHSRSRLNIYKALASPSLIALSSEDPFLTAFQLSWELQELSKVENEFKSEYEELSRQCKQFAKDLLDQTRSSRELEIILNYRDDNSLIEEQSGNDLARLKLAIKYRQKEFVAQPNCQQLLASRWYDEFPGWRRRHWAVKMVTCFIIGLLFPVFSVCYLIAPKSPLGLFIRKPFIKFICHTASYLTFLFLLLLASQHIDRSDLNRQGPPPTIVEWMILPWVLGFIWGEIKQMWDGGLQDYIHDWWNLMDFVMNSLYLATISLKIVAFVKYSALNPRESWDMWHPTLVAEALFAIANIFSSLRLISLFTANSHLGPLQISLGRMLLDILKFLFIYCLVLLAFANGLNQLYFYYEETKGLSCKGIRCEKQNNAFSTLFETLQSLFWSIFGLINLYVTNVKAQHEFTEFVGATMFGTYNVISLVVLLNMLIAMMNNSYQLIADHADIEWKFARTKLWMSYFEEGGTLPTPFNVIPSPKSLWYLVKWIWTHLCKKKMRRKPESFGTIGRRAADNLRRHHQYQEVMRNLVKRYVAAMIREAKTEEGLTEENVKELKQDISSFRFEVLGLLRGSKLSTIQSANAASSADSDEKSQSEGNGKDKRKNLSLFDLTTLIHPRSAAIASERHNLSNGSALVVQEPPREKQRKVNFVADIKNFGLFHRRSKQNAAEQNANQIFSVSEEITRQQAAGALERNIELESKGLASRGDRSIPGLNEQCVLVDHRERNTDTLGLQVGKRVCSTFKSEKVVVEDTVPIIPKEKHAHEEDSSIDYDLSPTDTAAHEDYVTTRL

[6] = target: Short transient receptor potential channel 4 (Mus musculus) (UniProt Q9QUQ5); experiment: inhibitors of mouse TRPC4 channel, confirmation, cell-based, second round, Fluo4, HEK293 TRPC4beta/mu-opioid, 1 µM (AID 2637;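 active = calcium signal ratio cut to more than 3 SD under the fully stimulated control mean yet still positive, in both repeats and the primary screen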); settings: Fluo4 calcium flux, DAMGO, at 1 µM; stronger effect = higher value
[7] = target: Short transient receptor potential channel 4 (Mus musculus) (UniProt Q9QUQ5); experiment: TRPC4 positive allosteric modulators, dose response, cell-based, HEK293 TRPC4/mu-opioid, Fluo-4 calcium, EC20 DAMGO (AID 434941;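 active = earlier screen potentiator hit that boosts the TRPC4 ion channel at some dose, with a dose response; inactive = no potentiation, no dose response, or not a prior hit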;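 note: calcium entry triggered by an EC20 dose of DAMGO at the co-expressed mu-opioid receptor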)
[8] = target: Short transient receptor potential channel 4 (Mus musculus) (UniProt Q9QUQ5); experiment: mouse TRPC4 channel inhibitors, dose response, cell-based, HEK293 TRPC4/mu-opioid, Fluo-4 calcium (AID 434942;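 active = primary screen inhibitor hit that blocks the TRPC4 channel at some tested dose, yielding a dose curve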)
[9] = target: Short transient receptor potential channel 6 (Mus musculus) (UniProt Q61143); experiment: inhibition of mouse TRPC6 channel, confirmation, selectivity assay for TRPC4 inhibitor project, cell-based, HEK293, membrane potential dye, duplicate (AID 434948;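 active = active in primary screen and both duplicates, each dropping signal beyond three positive-control SD with fluorescence still positive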); settings: HEK293 TRPC6, membrane potential dye fluorescence, at 10 µM, stimulated with maximal-effect acetylcholine; stronger effect = higher value
Chain of Short transient receptor potential channel 6 (Mus musculus) (Q61143 whole entry, looked up): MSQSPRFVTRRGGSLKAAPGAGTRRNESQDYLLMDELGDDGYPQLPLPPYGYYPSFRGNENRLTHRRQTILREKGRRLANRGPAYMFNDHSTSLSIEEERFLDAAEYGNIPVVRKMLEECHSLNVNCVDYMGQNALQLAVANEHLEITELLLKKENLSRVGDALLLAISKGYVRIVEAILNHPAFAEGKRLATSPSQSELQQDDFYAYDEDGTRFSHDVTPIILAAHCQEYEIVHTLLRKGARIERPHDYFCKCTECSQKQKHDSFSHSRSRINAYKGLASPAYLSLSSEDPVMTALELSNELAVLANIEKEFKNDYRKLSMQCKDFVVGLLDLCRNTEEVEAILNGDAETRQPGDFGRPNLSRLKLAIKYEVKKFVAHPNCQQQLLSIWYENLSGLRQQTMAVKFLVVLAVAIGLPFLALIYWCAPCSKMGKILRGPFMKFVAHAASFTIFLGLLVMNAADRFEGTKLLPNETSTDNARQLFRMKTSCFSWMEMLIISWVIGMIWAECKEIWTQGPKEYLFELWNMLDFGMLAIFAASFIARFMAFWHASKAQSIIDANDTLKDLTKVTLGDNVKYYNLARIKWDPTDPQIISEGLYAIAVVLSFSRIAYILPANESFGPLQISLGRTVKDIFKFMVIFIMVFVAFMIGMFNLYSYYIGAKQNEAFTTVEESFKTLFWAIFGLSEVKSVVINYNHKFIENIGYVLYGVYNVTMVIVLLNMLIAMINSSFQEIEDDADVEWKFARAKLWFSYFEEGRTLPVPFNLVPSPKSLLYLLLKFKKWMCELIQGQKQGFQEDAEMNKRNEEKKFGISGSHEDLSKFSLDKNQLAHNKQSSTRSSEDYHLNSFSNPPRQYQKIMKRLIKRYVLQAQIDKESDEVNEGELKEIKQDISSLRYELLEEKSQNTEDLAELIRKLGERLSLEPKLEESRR

[10] = target: Short transient receptor potential channel 6 (Mus musculus) (UniProt Q61143); experiment: activation of mouse TRPC6 channel, confirmation, selectivity assay for TRPC4 activator project, cell-based, HEK293, membrane potential dye, duplicate (AID 434950;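 active = membrane potential signal rise above negative control mean plus 3 SD in both duplicates, also active in the earlier TRPC4 screen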;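 for activation: 0% = buffer only wells and 100% = acetylcholine maximal-effect wells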); settings: HEK293 TRPC6, membrane potential fluorescence, at 10 µM; stronger effect = higher value
[11] = target: Short transient receptor potential channel 6 (Mus musculus) (UniProt Q61143); experiment: TRPC6 potentiation by TRPC4 potentiator hits, confirmation, selectivity assay for TRPC4 potentiator project, HEK293 cells, membrane potential dye, duplicate (AID 434952;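 active = compound raising the membrane signal above positive-control mean plus 3 SD in both repeats, and a primary screen hit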); settings: HEK293 TRPC6, membrane potential dye fluorescence, at 10 µM, maximal acetylcholine added after compound; stronger effect = higher value
[12] = target: Short transient receptor potential channel 4 (Mus musculus) (UniProt Q9QUQ5); experiment: calcium flux activators in TRPC4/5HT1a cells, counter-screen for TRPC4 activator project, cell-based, second counter screen, HEK293 TRPC4/5HT1a, Fluo-4 (AID 434977;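 active = calcium signal rise above buffer-control mean plus 5 SD in both duplicates, and also a hit in the primary screen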;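 for activation: plate controls were assay buffer for no effect and maximal serotonin response for full effect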); settings: Fluo-4 calcium flux, at 10 µM; stronger effect = higher value
[13] = calcium flux inhibitors in TRPC4/5HT1a cells, confirmation, counter-screen for TRPC4 inhibitor project, cell-based, second counter screen, HEK293 TRPC4/5HT1a, Fluo-4 (AID 434978;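 active = primary screen active whose calcium signal fell more than 3 SD beyond the full-serotonin control mean in both duplicate plates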;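 note: serotonin given first at submaximal then at maximal dose after compound preincubation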); settings: Fluo-4 calcium flux, at 10 µM, serotonin added to trigger calcium flux; stronger effect = higher value
[14] = system: TRPC4 (mouse), co-expressed with 5HT1a in HEK293; experiment: calcium flux potentiators in TRPC4/5HT1a cells, confirmation, counter-screen for TRPC4 potentiator project, cell-based, second counter screen, HEK293 TRPC4/5HT1a, Fluo-4 (AID 434979;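 active = signal rise over 3 SD above mean of control wells given weak agonist, in both repeats and first screen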); settings: Fluo-4 calcium flux, at 10 µM, serotonin added at its EC20 dose; stronger effect = higher value
[15] = calcium flux activation in mu-opioid HEK293 cells, confirmation, counter-screen for TRPC4 activator project, cell-based, HEK293 mu-opioid receptor line (AID 449723); settings: Fluo-4 calcium fluorescence, at 10 µM; stronger effect = higher value;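 note: counter screen cells carry the mu-opioid receptor alone and lack TRPC4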
[16] = calcium flux enhancement in mu-opioid HEK293 cells, confirmation, counter-screen for TRPC4 allosteric potentiator project, cell-based, HEK293 mu-opioid receptor line (AID 449724;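 active = calcium signal rise more than 3 SD above the low-dose agonist control mean, in both duplicate plates and the primary screen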); settings: Fluo-4 calcium flux, at 10 µM, compound added before EC20 DAMGO stimulus; stronger effect = higher value

Cc1ccc(N2CCN(c3ccc(NCc4nc5ccccc5n4C)cc3)CC2)cc1
active: activation [1] 79%
inactive: outcome [2] | outcome [3] | outcome [4] | outcome [5] | outcome [6] | outcome [7] | outcome [8] | outcome [9] | outcome [10] | outcome [11] | outcome [12] | outcome [13] | outcome [14] | outcome [15] | outcome [16]

Cc1cc(NC(=O)CN2CCc3ccccc3C2)nc2c1c(=O)oc1ccccc12
inactive: outcome [1] | outcome [2] | outcome [3] | outcome [4] | outcome [5] | outcome [6] | outcome [7] | outcome [8] | outcome [9] | outcome [10] | outcome [11] | outcome [12] | outcome [13] | outcome [14] | outcome [15] | outcome [16]

Cc1csc2c(N3CCN(C(=S)Nc4ccc(F)cc4F)CC3)ncnc12
active: activation [1] 126% | activation [12] 40.5%
inactive: outcome [2] | outcome [3] | outcome [4] | outcome [5] | outcome [6] | outcome [7] | outcome [8] | outcome [9] | outcome [10] | outcome [11] | outcome [13] | outcome [14] | outcome [15] | outcome [16]

CCCN(CCC)CCCNC(=O)C1CCC(CNS(=O)(=O)c2cccc3nsnc23)CC1 (centres undefined)
active: activation [1] 83% | activation [2] 52% | activation [12] 29.2%
inactive: outcome [3] | outcome [4] | outcome [5] | outcome [6] | outcome [7] | outcome [8] | outcome [9] | outcome [10] | outcome [11] | outcome [13] | outcome [14] | outcome [15] | outcome [16]

CSCCC(NS(=O)(=O)c1ccc2c(c1)c(=O)n(C)c(=O)n2C)C(=O)NC1CCN(Cc2ccccc2)CC1 (centres undefined)
inactive: outcome [1] | outcome [2] | outcome [3] | outcome [4] | outcome [5] | outcome [6] | outcome [7] | outcome [8] | outcome [9] | outcome [10] | outcome [11] | outcome [13] | outcome [14] | outcome [15] | outcome [16]
active: activation [12] 8.04%

CN(C)C(CNC(=O)c1cnc(Cl)c(Cl)c1)c1ccccc1 (centres undefined)
active: activation [1] 169% | activation [2] 151% | activation [10] 30.5%
inactive: outcome [3] | outcome [4] | outcome [5] | outcome [6] | outcome [7] | outcome [8] | outcome [9] | outcome [11] | outcome [12] | outcome [13] | outcome [14] | outcome [15] | outcome [16]

O=C(C1CCCN(Cc2ccccc2F)C1)N1CCc2ccccc2C1 (centres undefined)
inactive: outcome [3] | outcome [4] | outcome [5] | outcome [6] | outcome [7] | outcome [8] | outcome [9] | outcome [11] | outcome [13] | outcome [14] | outcome [15] | outcome [16]
active: activation [1] 96% | activation [2] 98% | activation [10] 56.5% | activation [12] 40.5%

Cc1cccc(C)c1OCC(O)CN (centres undefined)
active: activation [1] 90% | activation [10] 30.5% | activation [12] 20.1%
inactive: outcome [2] | outcome [3] | outcome [4] | outcome [5] | outcome [6] | outcome [7] | outcome [8] | outcome [9] | outcome [11] | outcome [13] | outcome [14] | outcome [15] | outcome [16]

CC1(C)CC(=O)c2cc(C(=O)NCc3ccco3)c(=O)n(-c3ccc(Cl)cc3)c2C1
inactive: outcome [1] | outcome [2] | outcome [3] | outcome [4] | outcome [5] | outcome [6] | outcome [7] | outcome [8] | outcome [9] | outcome [11] | outcome [12] | outcome [13] | outcome [14] | outcome [15] | outcome [16]
active: activation [10] 66.5%

CN(CCc1ccccn1)C(=O)CC1C(=O)NCCN1Cc1ccccc1C(F)(F)F (centres undefined)
active: activation [1] 178% | activation [12] 50.4%
inactive: outcome [2] | outcome [3] | outcome [4] | outcome [5] | outcome [6] | outcome [7] | outcome [8] | outcome [9] | outcome [10] | outcome [11] | outcome [13] | outcome [14] | outcome [15] | outcome [16]

CC(C)(C)c1cc(Cl)ccc1OCCn1ccnc1
inactive: outcome [2] | outcome [3] | outcome [4] | outcome [5] | outcome [6] | outcome [7] | outcome [8] | outcome [9] | outcome [10] | outcome [11] | outcome [13] | outcome [15] | outcome [16]
active: activation [1] 57% | activation [12] 17.9% | potentiation [14] 14.1%

C#Cc1cccc(C(=O)NC2CCCN(C3Cc4ccccc4C3)C2)c1 (centres undefined)
inactive: outcome [3] | outcome [4] | outcome [5] | outcome [6] | outcome [7] | outcome [8] | outcome [9] | outcome [11] | outcome [13] | outcome [14] | outcome [15] | outcome [16]
active: activation [1] 191% | activation [2] 94% | activation [10] 59% | activation [12] 111%

CC1CCCN(CCCNC(=O)c2ccc3c(c2)N(Cc2ccccc2F)C(=O)c2ccccc2S3(=O)=O)C1 (centres undefined)
active: activation [1] 125% | activation [2] 68% | activation [12] 24.4%
inactive: outcome [3] | outcome [4] | outcome [5] | outcome [6] | outcome [7] | outcome [8] | outcome [9] | outcome [10] | outcome [11] | outcome [13] | outcome [14] | outcome [15] | outcome [16]

Cc1cc(Cl)cc(C)c1OCCCCn1ccnc1
inactive: outcome [2] | outcome [3] | outcome [4] | outcome [5] | outcome [6] | outcome [7] | outcome [8] | outcome [9] | outcome [11] | outcome [13] | outcome [14] | outcome [15] | outcome [16]
active: activation [1] 98% | activation [10] 42.5% | activation [12] 36.8%
